# Test results published in PubChem BioAssay (NCATS).
# Inconclusive results are not listed. A number with no mark means an inactive call. Calls come from the whole dose curve; as a rule, active = well fitted curve in the direction sought with a large enough effect; inconclusive = small, poorly fitted or top-dose-only effect, or another doubt; inactive = no such curve, though single readings can be large or run the other way.
# Experiment: KB-8-5-11 P-gp reporter qHTS against the NCATS DSHEA and TCM libraries (AID 1919977); note: 0% is about no effect
# Settings: KB-8-5-11 cells; series mostly up to 26.1 µM; activity change, negative = inhibition: at the top concentration
# Source text: Assay Development and Screening Technology Laboratory (ADST)
# National Center for Advancing Translational Sciences (NCATS), Rockville, MD
# National Institute of Health (NIH), Bethesda, Maryland
# Dietary Supplements and Natural Products have minor oversight of their safety and efficacy. We assembled a collection of Dietary Supplements and Natural Products (DSNP) as well as Traditional Chinese Medicinal (TCM) Plant extracts, which were screened against an in vitro panel of assays, including a liver cytochrome p450 enzyme panel, CAR/PXR signaling pathways, and P-gp transporter assays, to assess their activity. This pipeline facilitated the interrogation of Natural Product-Drug Interaction (NaPDI) through prominent metabolizing pathways. In addition, we compared the activity profiles of the DSNP/TCM substances with those of an approved drug collection. Many of the approved drugs have well-annotated mechanisms of action (MOA) while the MOAs for most of the DSNP and TCM samples remain unknown. Based on the premise that compounds with similar activity profiles tend to share similar targets or MOA, we clustered the library activity profiles to identify overlap with the NCATS Pharmaceutical Collection to predict the MOAs of the DSNP/TCM substances. Overall, we highlight four significant bioactivity profiles (measured by p-values) as examples of this prediction. To assess broad cytotoxicity, we employed screening against a HepG2 cell line. In addition, transporter-mediated drug interactions are utilized in the characterization of DDIs using a P-glycoprotein (P-gp) assays. To profile potential P-gp activity, a differential cell viability was measured against two cell lines: a parental KB-3-1 human cervical adenocarcinoma cell line and the drug-resistant subline KB-8-5-11 that overexpresses P-gp.
# To this end, we profiled both collections for potential CAR and/or PXR activity, employing a previously published 1536-well qHTS assay.
# [1] Lee TD, et al. A High-Throughput Screen of a Library of Therapeutics Identifies Cytotoxic Substrates of P-glycoprotein. Mol Pharmacol. Nov 2019;96(5):629-640. doi:10.1124/mol.119.115964
# PROTOCOL TABLE (as described by Inglese J, Shamu CE and Guy RK. 2007)
# SEQUENCE No. (e.g., 1, 2, 3, etc.); PARAMETER (e.g., Cells, Incubation, Reagent, etc.); VALUE; DESCRIPTION.
# 1; Cells; 5 uL; KB-8-5-11 cells, white solid-bottom tissue treated Greiner plate.
# 2; Incubation; 4 hrs; 37C, 95% humidity, 5% CO2.
# 3; Compounds and control; 23 nL; Kalypsis pin tool (Wako USA) equipped with a 1536-well pin head to transfer to the assay plates.
# 4; Incubation; 72 hrs; 37C, 95% humidity, 5% CO2.
# 5; Reagent; 2.5 uL; CellTiter-Glo.
# 6; Centrifuge; 1000 RPM; 15 seconds.
# 7; Incubation; 30 min; room temperature.
# 8; Read; Luminescence; ViewLux plate reader.
# NOTES (numbers refer to Sequence numbers above)
# 1. P-gp-overexpressing subline KB-8-5-11 were maintained in DMEM (Thermofisher catalog #11965) with 10% FBS and 1% penicillin/streptomycin at 37C in 5% CO2. For KB-8-5-11 cells, colchicine was added to the medium at a concentration of 100 ng/ml (after initial cell attachment). For the screen, assay medium was identical to culture medium except for KB-8-5-11, where colchicine was excluded from the medium. Briefly, 5 uL of cells at 1 x 10^5 cells/mL (500 cells/well) were dispensed into a 1536-well white solid-bottom tissue treated plate (Greiner Bio-One) using a Multidrop Combi dispenser.
# 2. Plates were incubated at 37C, 95% humidity, 5% CO2 for ~4 hours to allow for cell attachment.
# 3. Compounds and intraplate control (Bortezomib; final concentration range 228 pM - 7.5 uM) were transferred (16 nL) via pintool (Wako Automation), for a final concentration of 15.6 nM - 30.0 uM (most substances).
# 4. Plates were incubated for ~72 hours at 37C, 95% humidity, 5% CO2.
# 5. Plates were then dispensed with 2.5 uL of CellTiter-Glo.
# 6. The assay plates were centrifuged for 15 seconds at 1,000 RPM's.
# 7. The plates were incubated for 30-minute at room temperature.
# 8. […]
row,SMILES,"activity change, negative = inhibition"
1,C=C1C[C@@]23CC[C@H]4[C@@](C)(CCC[C@@]4(C)C(=O)OC4OC(CO)C(O)C(O)C4O)[C@@H]2CC[C@]1(OC1OC(CO)C(O)C(O)C1OC1OC(CO)C(O)C(O)C1O)C3 (stereo partly specified),12.9%
2,CC(C)c1ccc(C=O)cc1,-4.27% [at 44.5 µM]
3,C=C(CO)C(=O)O[C@H]1CC(=C)[C@@H]2C[C@H](O)C(=C)[C@@H]2[C@H]2OC(=O)C(=C)[C@@H]21,-2.08%
4,O=c1cc(-c2ccc(O)cc2)oc2cc(O)cc(O)c12,-8.58%
5,Cc1cc2nc3c(=O)[nH]c(=O)nc-3n(CC(O)C(O)C(O)CO)c2cc1C (stereo unspecified),-7.39%
6,O=c1c(-c2ccc(O)cc2)coc2cc(O[C@@H]3O[C@H](CO)[C@H](O)[C@H](O)[C@H]3O)ccc12,6.43%
7,CC1=CCC(O)(C(C)C)CC1 (stereo unspecified),-4.67% [at 44.5 µM]
8,CC(=O)C1=C(O)C=C2Oc3c(C(C)=O)c(O)c(C)c(O)c3[C@]2(C)C1=O,10.8%
9,O=C(O)/C=C/c1ccccc1,-1.16% [at 44.5 µM]
10,C=C(C)[C@H]1CC=C(CO)CC1,-8.28%
11,CC(=O)OC/C=C/c1ccccc1,-10.9% [at 44.5 µM]
12,CCCCCCCCCCCCCC(=O)OCC(O)CO (stereo unspecified),-12.8% [at 44.5 µM]
13,CC1=CCC(=C(C)C)CC1,-6.75% [at 44.5 µM]
14,CCCCCCCCCCCC(=O)OCC(O)CO (stereo unspecified),-5.44%
15,C=C(C)[C@@H]1CC=C(C=O)CC1,-5.92% [at 44.5 µM]
16,COc1ccc(C(C)=O)c(O)c1,-4.65%
17,Cc1ncc(C[n+]2csc(CCO)c2C)c(N)n1,13.3%
18,CC(C)(CO)[C@@H](O)C(=O)NCCC(=O)O,15.9%

row,SMILES,"activity change, negative = inhibition"
1,O=C(/C=C/c1ccc(O)c(O)c1)OC(Cc1ccc(O)c(O)c1)C(=O)O (stereo unspecified),-3.13%
2,O=c1cc(-c2ccc(O)c(O)c2)oc2cc(O)cc(O)c12,-19.7%
3,O=C(/C=C/c1ccc(O)c(O)c1)O[C@@H]1C[C@](O)(C(=O)O)C[C@@H](O)[C@H]1O,6.66%
4,CC(C)=CCC(O)/C(C)=C/CO[C@@H]1O[C@H](CO)[C@@H](O)[C@H](O)[C@H]1O (stereo partly specified),14.7%
5,CCCCCCCC(=O)O,-6.49%
6,O=C1c2c(O)cccc2[C@@H]([C@@H]2O[C@H](CO)[C@@H](O)[C@H](O)[C@H]2O)c2cc(CO)cc(O)c21,-3.41%
7,CCCCCC(=O)CC,-1.5% [at 79.1 µM]
8,COc1ccc(-c2coc3cc(O)ccc3c2=O)cc1,-8.89%
9,CCCCCCCCCC=O,-9.33% [at 44.5 µM]
10,C[N+](C)(C)CCO,-2.62%
11,CCCCCCCCCC(=O)O,-12.2%
12,C=CC(=C)CCC=C(C)C,-5.04%
13,C=C/C(C)=C/C/C=C(\C)CCC=C(C)C,-14.8% [at 44.5 µM]
14,O=C(O)c1ccccc1,-9.32%
15,O=C(O)/C=C/c1ccc(O)c(O)c1,14.2%
16,C[C@@]12C[C@@]3(O)O[C@@H](O1)[C@]1(COC(=O)c4ccccc4)[C@@H]3C[C@@]12O[C@@H]1O[C@H](CO)[C@@H](O)[C@H](O)[C@@H]1O,-0.948%
17,CC(=O)O[C@@H]1C[C@@H](C)[C@](O)(CCC2=CC(=O)OC2)[C@@]2(C)CCCC(C)(C)C12 (stereo partly specified),-9.32%
18,COc1cc(O)c2c(c1)C(=O)c1cc(C)cc(O)c1C2=O,-13.3%
